Our source for the Potency and outcome values is PubChem BioAssay (Tox21).

A number with no mark means an inactive call. Results filed as inconclusive are left out. Activity calls are given as the source filed them. Unless noted, calls come from the whole dose curve.

Experiment [1] can be described thus: Nuclear factor erythroid 2-related factor 2/antioxidant responsive element (Nrf2/ARE) small molecule agonists: luciferase reporter gene qHTS assay in human keratinocytes (AID 1919969). Note: nearly all actives have a fitted effect of over 35% in size. Note: potency is the fitted concentration of half-maximal effect. On the technique in general: A reporter such as luciferase makes a cellular process visible.
For experiment [2], the target named is Gonadotropin-releasing hormone receptor (Homo sapiens) (UniProt P30968). The experiment in a line: Human gonadotropin-releasing hormone receptor (GnRHR) small molecule agonists, calcium flux assay in GnRHR-HEK293 cells (AID 1920063). Note: nearly all actives have a fitted effect of over 35% in size. The gist of the method: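 Intracellular calcium rise is the read-out: engineered human GnRHR HEK293 cells, dye-loaded, are exposed to DMSO-dissolved compounds and fluorescence at Ex/Em 480/540 is tracked for 3 min.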
Chain of Gonadotropin-releasing hormone receptor (Homo sapiens) (P30968 whole entry, looked up): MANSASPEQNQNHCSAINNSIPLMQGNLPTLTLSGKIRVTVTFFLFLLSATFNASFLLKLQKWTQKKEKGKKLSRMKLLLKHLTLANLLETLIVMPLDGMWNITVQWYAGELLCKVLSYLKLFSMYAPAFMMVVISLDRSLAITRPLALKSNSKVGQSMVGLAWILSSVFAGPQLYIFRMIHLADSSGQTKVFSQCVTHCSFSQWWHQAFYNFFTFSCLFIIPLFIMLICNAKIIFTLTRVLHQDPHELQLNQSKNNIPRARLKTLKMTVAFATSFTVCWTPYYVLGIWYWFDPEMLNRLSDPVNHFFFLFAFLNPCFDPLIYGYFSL
Background: Calcium assays in cells follow changes in intracellular calcium, usually with a dye or a luminescent sensor.

For experiment [3], the target named is KiSS-1 receptor (Homo sapiens) (UniProt Q969F8). The experiment in a line: Human kisspeptin (KISS1R) small molecule agonists, calcium flux assay in KISS1R-HEK293 cells (AID 1920064; active = well fitted activation curve with a large enough effect in the repeat runs). The method in brief:
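Concentration-response testing used 15 concentrations in triplicate on human KISS1R-expressing HEK293 cells. Calcium-dependent fluorescence (Ex/Em 480/540) was followed kinetically for 3 min after compound transfer.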

Experiment [4] can be described thus: p53 small molecule agonists, cell-based qHTS assay with human liver microsomes (AID 1963577). The method in brief:
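Cells carrying a p53-responsive bla reporter were rested 5 h (37 C, 5% CO2) before compound transfer. Human liver microsomes plus NADPH, 0.5 mg/mL final apiece, supplied metabolism during the 16 h 37 C exposure.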
On the technique in general: In qHTS, concentration-response curves come from the screen itself.

Experiment [5] in a line: p53 small molecule agonists, cell-based qHTS assay with rat liver microsomes (AID 1963578). The gist of the method: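 Fluorescence from a beta-lactamase reporter under a p53 response element was measured after cells had been incubated 16 h at 37 C with test compound and rat liver microsomes plus NADPH (0.5 mg/mL final each).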
Experiment [6] in a line: p53 small molecule agonists, cell-based qHTS assay with human liver microsomes: qHTS cell viability counter screen (AID 1963579). Note: nearly all actives have a fitted effect of over 45% in size. The gist of the method:
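Seed p53RE-bla cells at 4,000 per well; incubate 5 h at 37 C; add compound, human liver microsomes and NADPH; incubate 16 h at 37 C; add CellTiter-Glo; after 30 min at room temperature, read luminescence.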

Experiment [7] can be described thus: p53 small molecule agonists, cell-based qHTS assay with rat liver microsomes: qHTS cell viability counter screen (AID 1963580). Note: nearly all actives have a fitted effect of over 45% in size. The gist of the method:
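Luminescent ATP readout (CellTiter-Glo, 30 min at room temperature) reports viability of p53RE-bla HCT-116 cells after 16 h at 37 C with test compounds under metabolic activation by rat liver microsomes and NADPH at 0.5 mg/mL final each.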

A short description of experiment [8]: p53 small molecule agonists, cell-based qHTS assay: qHTS cell viability counter screen (AID 1963581). Note: nearly all actives have a fitted effect of over 45% in size. The method in brief:
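Luminescence from CellTiter-Glo, reflecting ATP content, serves as the cytotoxicity measure; it is taken after the 2 h reporter substrate step in HCT-116 p53RE-bla cells dosed for 16 h at 37 C.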

Experiment [9] can be described thus: p53 small molecule agonists, cell-based qHTS assay (AID 1963582; active = well fitted activation curve with a large enough effect in the signal ratio in the repeat runs, not every such curve was filed as active; the % refers to the signal ratio). The method in brief:
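After plating, p53RE-bla cells sat 5 h in the incubator; compounds or DMSO vehicle were pinned in; a 16 h incubation at 37 C followed; FRET substrate was added and, 2 h later at RT, fluorescence was measured.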

For experiment [10], the target named is 5-hydroxytryptamine receptor 2A (Homo sapiens) (UniProt P28223). The experiment in a line: 5-hydroxytryptamine receptor 2A (HTR2A) small molecule antagonists, cell-based qHTS assay (AID 1963586). Note: nearly all actives have a fitted effect of over 45% in size. The method in brief:
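CHO cells stably expressing human HTR2A were plated for 18 h at 37 C, then loaded with calcium dye for 1 h. Compounds were preincubated 5 min at room temperature before DOI (4 nM solution) was added. Kinetic fluorescence was read for 3 min.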

The target is the same in experiment [11]. The experiment in a line: 5-hydroxytryptamine receptor 2A (HTR2A) small molecule agonists, cell-based qHTS assay (AID 1963587). Note: nearly all actives have a fitted effect of over 30% in size. The method in brief: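 HTR2A-CHO cells, plated 18 h at 37 C/5% CO2, dye-loaded 1 h at 37 C; compounds in DMSO added by pin tool (agonist mode). Intracellular calcium flux read as kinetic fluorescence on FDSS over 2 min at 1 s intervals.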

Experiment [12] addresses Muscarinic acetylcholine receptor M1 (Homo sapiens) (UniProt P11229). Briefly: Cholinergic receptor muscarinic 1 (CHRM1) small molecule agonists, cell-based qHTS assay (AID 1963589). Note: nearly all actives have a fitted effect of over 35% in size. The method in brief:
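Fluorescent calcium dye reports M1 activation in stably transfected CHO cells. Compounds, 15 concentrations, added after 1 h dye loading at 37 C; kinetic reading at 1 sec intervals.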

A short description of experiment [13]: cAMP Responsive Elements (CRE) small molecule agonists, cell-based qHTS assay (AID 1963590). The method in brief:
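Compound exposure lasted 3 h at 37 C/5% CO2 in CRE-bla HEK 293T cells grown in assay medium with 10% dialyzed FBS and 25 mM HEPES. Reporter signal came from LiveBLAzer B/G FRET substrate, 2 h, room temperature.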

A short description of experiment [14]: cAMP Responsive Elements (CRE) small molecule antagonists, cell-based qHTS assay (AID 1963591; active = well fitted inhibition curve with a large enough effect in the signal ratio in the repeat runs, not every such curve was filed as active; the % refers to the signal ratio). The gist of the method: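 Stimulation used NKH477 at a final 0.25 uM for 3 h in compound-treated CRE-bla HEK293T cells, seeded 18 h beforehand. Reporter activity was measured with LiveBLAzer B/G FRET substrate after 2 h at room temperature.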
Experiment [15] concerns the target Beta-2 adrenergic receptor (Homo sapiens) (UniProt P07550). The experiment in a line: Adrenergic beta2 receptor (ADRB2) small molecule antagonists, cell-based qHTS assay (AID 1963592). Note: series mostly up to about 92 µM; nearly all actives have a fitted effect of over 50% in size. The gist of the method:
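Assay format: CHO-ADRB2 cells, 18-20hr seeding at 37C/5% CO2, then compound plus 1nM isoproterenol agonist mix for 0.5hr RT. Homogeneous time-resolved fluorescence cAMP detection after 1hr, expressed as 665/615 nm ratio.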

The target is the same in experiment [16]. Briefly: Adrenergic beta2 receptor (ADRB2) small molecule agonists, cell-based qHTS assay (AID 1963593).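 Note: CHO cells stably overexpressing human ADRB2.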 The method in brief:
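CHO cells stably over-expressing ADRB2 were plated overnight at 37C, then dosed with compounds plus a stimulation mix containing 100uM IBMX and 25uM Ro-20-1724 for 0.5hr at room temperature. cAMP was measured by HTRF competition, 1hr.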

Experiment [17] concerns the target D(2) dopamine receptor (Homo sapiens) (UniProt P14416). Briefly: Dopamine D2 receptor (DRD2) small molecule agonists, cell-based qHTS assay (AID 1963594). Note: nearly all actives have a fitted effect of over 35% in size. The method in brief: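 HEK293 cells stably expressing DRD2 were cultured 24 h at 37 C, then given Ro20-1724 (0.1 mM final) and compounds for 10 min at room temperature. NKH477 (200nM) was then added for 30 min. cAMP was read by HTRF.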

The target is the same in experiment [18]. Briefly: Dopamine D2 receptor (DRD2) small molecule antagonists, cell-based qHTS assay (AID 1963595; active = well fitted inhibition curve with a large enough effect in the signal ratio in the repeat runs, with a control signal flat; the % refers to the signal ratio). The gist of the method: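 Antagonism was scored as restored cAMP in HEK293-DRD2 cells. These cells were stimulated with 200 nM NKH477 and 12 nM quinpirole for 30 min at room temperature, in the presence of 0.1 mM Ro20-1724.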
Experiment [19] in a line: G protein-coupled receptor (GPCR) small molecule agonists, calcium flux assay: HEK293 wild type cell line counter screen (AID 1920065). The gist of the method:
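Fluorescence intensity signals activation. After overnight (18 h) culture and a 1 h calcium dye load at 37 C, compounds are added by pin tool and the plate read at 480/540 nm for 3 min in 1 s steps.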

Experiment [20] concerns the target Muscarinic acetylcholine receptor M1 (Homo sapiens) (UniProt P11229). Briefly: Cholinergic receptor muscarinic 1 (CHRM1) small molecule antagonists, cell-based qHTS assay (AID 1963588). Note: nearly all actives have a fitted effect of over 40% in size. The method in brief:
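Compounds were tested at 15 concentrations in three independent runs. Dye-loaded CHRM1-CHO cells were exposed 5 min at room temperature before stimulation by acetylcholine added at 50nM. Intracellular calcium was read kinetically on FDSS for 3 min.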

Chain of 5-hydroxytryptamine receptor 2A (Homo sapiens) (P28223 whole entry, looked up): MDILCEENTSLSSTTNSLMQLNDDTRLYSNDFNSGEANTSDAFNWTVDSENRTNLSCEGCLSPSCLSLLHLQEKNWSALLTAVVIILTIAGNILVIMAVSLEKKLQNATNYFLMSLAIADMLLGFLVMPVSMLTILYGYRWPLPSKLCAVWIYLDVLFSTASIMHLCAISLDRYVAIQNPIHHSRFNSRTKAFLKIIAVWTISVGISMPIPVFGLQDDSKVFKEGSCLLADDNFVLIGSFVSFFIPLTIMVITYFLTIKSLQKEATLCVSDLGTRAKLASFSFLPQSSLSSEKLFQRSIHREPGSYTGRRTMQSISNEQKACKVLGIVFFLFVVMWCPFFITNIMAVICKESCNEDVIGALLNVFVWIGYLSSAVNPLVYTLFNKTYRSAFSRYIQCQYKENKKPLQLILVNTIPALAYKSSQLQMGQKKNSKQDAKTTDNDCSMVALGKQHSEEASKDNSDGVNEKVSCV
Chain of Muscarinic acetylcholine receptor M1 (Homo sapiens) (P11229 whole entry, looked up): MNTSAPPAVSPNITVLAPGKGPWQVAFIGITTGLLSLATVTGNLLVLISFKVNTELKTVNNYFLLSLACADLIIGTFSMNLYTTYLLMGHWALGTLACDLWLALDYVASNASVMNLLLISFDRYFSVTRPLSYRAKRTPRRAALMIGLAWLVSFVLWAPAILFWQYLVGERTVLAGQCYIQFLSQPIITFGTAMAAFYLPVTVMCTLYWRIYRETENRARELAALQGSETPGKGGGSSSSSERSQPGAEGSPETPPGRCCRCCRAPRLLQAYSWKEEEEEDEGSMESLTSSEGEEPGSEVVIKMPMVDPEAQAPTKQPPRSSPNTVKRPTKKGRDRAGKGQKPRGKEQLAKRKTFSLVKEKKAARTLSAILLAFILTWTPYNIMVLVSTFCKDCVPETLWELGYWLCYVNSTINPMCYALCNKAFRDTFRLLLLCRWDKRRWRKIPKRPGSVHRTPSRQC
Chain of Beta-2 adrenergic receptor (Homo sapiens) (P07550 whole entry, looked up): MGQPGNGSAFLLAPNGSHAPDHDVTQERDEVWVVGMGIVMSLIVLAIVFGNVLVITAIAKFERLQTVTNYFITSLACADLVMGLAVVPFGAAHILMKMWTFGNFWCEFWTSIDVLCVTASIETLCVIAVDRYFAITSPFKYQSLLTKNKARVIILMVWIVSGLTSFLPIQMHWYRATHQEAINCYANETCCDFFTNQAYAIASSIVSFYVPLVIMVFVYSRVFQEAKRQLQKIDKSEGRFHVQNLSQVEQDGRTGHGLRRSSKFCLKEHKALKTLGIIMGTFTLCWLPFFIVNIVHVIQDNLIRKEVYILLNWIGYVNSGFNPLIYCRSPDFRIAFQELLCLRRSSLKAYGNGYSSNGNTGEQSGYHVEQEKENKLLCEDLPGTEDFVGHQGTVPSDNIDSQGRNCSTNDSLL
Chain of KiSS-1 receptor (Homo sapiens) (Q969F8 whole entry, looked up): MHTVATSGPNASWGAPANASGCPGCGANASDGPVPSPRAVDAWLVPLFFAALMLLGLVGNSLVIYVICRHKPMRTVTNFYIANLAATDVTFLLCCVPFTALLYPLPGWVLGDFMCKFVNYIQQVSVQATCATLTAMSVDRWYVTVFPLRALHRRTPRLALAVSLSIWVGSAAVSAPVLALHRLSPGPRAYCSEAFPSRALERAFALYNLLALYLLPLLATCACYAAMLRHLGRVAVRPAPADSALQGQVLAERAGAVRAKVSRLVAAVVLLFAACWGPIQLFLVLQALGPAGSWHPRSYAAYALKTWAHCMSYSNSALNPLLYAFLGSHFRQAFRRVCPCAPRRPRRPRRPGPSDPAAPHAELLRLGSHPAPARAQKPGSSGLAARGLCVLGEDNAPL
Chain of D(2) dopamine receptor (Homo sapiens) (P14416 whole entry, looked up): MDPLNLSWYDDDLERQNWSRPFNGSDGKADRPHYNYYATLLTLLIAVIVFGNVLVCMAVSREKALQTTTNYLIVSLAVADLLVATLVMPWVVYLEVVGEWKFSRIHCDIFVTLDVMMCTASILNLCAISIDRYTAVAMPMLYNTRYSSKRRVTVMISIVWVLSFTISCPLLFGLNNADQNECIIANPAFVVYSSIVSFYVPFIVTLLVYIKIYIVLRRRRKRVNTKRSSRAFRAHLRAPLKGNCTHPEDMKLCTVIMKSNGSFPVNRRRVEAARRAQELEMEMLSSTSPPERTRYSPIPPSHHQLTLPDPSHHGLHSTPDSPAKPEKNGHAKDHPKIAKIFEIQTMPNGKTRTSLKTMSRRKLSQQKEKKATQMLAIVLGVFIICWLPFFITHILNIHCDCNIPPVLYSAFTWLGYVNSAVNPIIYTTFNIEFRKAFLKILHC

Turning to `CCCCCc1ccco1`, in experiment [1], the Potency is 44.7 µM (active). Further, the Potency entry in experiment [2], in [4], in [5], in experiment [6], in experiment [7] and in experiment [8] was “inactive” each time. Besides, the Potency entry in experiment [9], in [10], in [11], in experiment [12], in experiment [13] and in [14] was “inactive” each time. Besides, the Potency entry in experiment [15], in experiment [16], in experiment [17] and in experiment [18] was “inactive” in each case. Further, the result in experiment [3] was inactive.
Consider `Cc1c(Cn2ccnc2)c2ccccc2n1CCC(=O)O`, for which the result in [3] and in experiment [19] was inactive. The Potency result in experiment [4], in experiment [5], in experiment [7], in experiment [8], in [9] and in experiment [10] was “inactive” in each case. In addition, the Potency result in [11], in experiment [20], in experiment [12], in [13], in experiment [14] and in experiment [15] was “inactive” each time. Also, the Potency entry in [18] is “inactive”.
Regarding `COc1ccc(N)c([N+](=O)[O-])c1`, the Potency entry in experiment [1], in experiment [4], in experiment [5], in experiment [6], in [7] and in experiment [8] was “inactive” in each case. For the same molecule, the Potency result in experiment [9], in experiment [10], in experiment [11], in experiment [20], in experiment [12] and in [13] was “inactive” each time. Besides, the Potency entry in experiment [14], in experiment [15], in experiment [17] and in experiment [18] was “inactive” throughout. The outcome in [3] and in experiment [19] was inactive.
In the case of `CNC(=O)N(c1ccccc1)c1ccccc1`, the Potency entry in [2], in [4], in [5], in [7], in experiment [8] and in [9] was “inactive” in each case. Further, the Potency entry in experiment [10], in [11], in experiment [20], in [13], in experiment [14] and in [15] was “inactive” each time. Also, the Potency result in experiment [17] and in experiment [18] was “inactive” each time. Also, the result in experiment [3] and in experiment [19] was inactive.
With `CCOC(=O)c1ccccc1`, the Potency entry in [1], in experiment [4], in [5], in [6], in [7] and in experiment [8] was “inactive” in each case. Moreover, the Potency result in experiment [9], in experiment [10], in experiment [11], in experiment [20], in [12] and in [13] was “inactive” throughout. The Potency result in experiment [14], in experiment [17] and in experiment [18] was “inactive” throughout. In addition, in [3], the result was inactive.
For `CCC(=O)Nc1ccc(O)cc1`, the Potency result in experiment [1], in [4], in [5], in experiment [6], in experiment [7] and in [8] was “inactive” in each case. Moreover, the Potency result in experiment [9], in experiment [10], in experiment [20], in experiment [12], in experiment [14] and in [15] was “inactive” each time. For the same molecule, the Potency result in experiment [17] and in experiment [18] was “inactive” in each case. Besides, the outcome in experiment [3] and in experiment [19] was inactive.
For the molecule `CCC(C(=O)OCCN1CCOC(c2ccccc2)C1C)c1ccccc1` (centres undefined), the Potency entry in experiment [1], in experiment [4], in experiment [5], in experiment [6], in experiment [7] and in experiment [8] was “inactive” in each case. Further, the Potency result in experiment [11], in [12], in [13], in experiment [14], in experiment [15] and in experiment [17] was “inactive” each time. In addition, the Potency entry in [18] is “inactive”. Further, the result in experiment [3] and in experiment [19] was inactive.
Take `CC(C)(C)c1cc(CCC(=O)NCCCCCCNC(=O)CCc2cc(C(C)(C)C)c(O)c(C(C)(C)C)c2)cc(C(C)(C)C)c1O`: the Potency entry in [1], in experiment [4], in experiment [5], in experiment [6], in experiment [7] and in experiment [8] was “inactive” in each case. Besides, the Potency result in experiment [9], in experiment [10], in [11], in experiment [20], in experiment [12] and in experiment [15] was “inactive” each time. Also, the Potency result in [17] and in experiment [18] was “inactive” each time. Also, in [19], the result was inactive.
